The values that follow come from ChEMBL document CHEMBL3988442, “University of Dundee, Small-Polar-MMV Screening Library” (2021).

The species named for one experiment is Homo sapiens. Description: To identify inhibition of the IFN signalling (Jak-Stat) pathway via expression of an eGFP reporter gene under the control of an IFN-stimulated response element (ISRE) containing MxA promoter. It counts as functional. Also on record: scale not given: direction of the effect not stated beside the values. To be noted: 30 µM. In general terms: In a reporter assay the amount or activity of a reporter protein is the signal.
`CC(=O)N1CCCC1c1nccc(C)n1` (stereo not drawn): the Percent Effect turned out to be 3.01%.

Consider `CN(Cc1nccn1CC(F)(F)F)C(=O)c1cccc(C#N)c1`, for which the Percent Effect was -14.9%.

In the case of `COc1ccc(-c2noc(CNC(C)Cn3cccn3)n2)c(OC)c1` (stereo not drawn), the Percent Effect was determined as 17.3%.

Turning to `NCC(=O)N1CCCC(c2cncc(Nc3ncccn3)n2)C1` (stereo not drawn), the Percent Effect is 5.7%.

Turning to `O=C(Cc1ccccc1)N1CCC2(CC(=O)N(c3ccsc3)C2)C1` (stereo not drawn), the Percent Effect is -6.08%.

`CCCSCC(=O)NS(=O)(=O)c1ccc2c(c1)OCCO2`: the Percent Effect was -0.713%.

`O=C(NC1CC1)[C@H]1C[C@@H]2CCN(CCc3ccccc3)C[C@H]2O1`: the Percent Effect was 4.51%.

For the compound `OC1CCCN(Cc2c(-c3ccco3)[nH]c3ncccc23)C1` (stereo not drawn), the Percent Effect came out at 20.3%.

Regarding `Cn1cccc1C1CCCN1C(=O)NCCCn1cccn1` (stereo not drawn), the Percent Effect came out at 8.34%.

Turning to `O=C(NC1(c2nnn(CCO)n2)CCCC1)c1ccccc1`, the Percent Effect is -6.59%.

In the case of `O=C(Cc1ccccc1)N1CCC2(CC(=O)N(c3cccc(F)c3)C2)C1` (stereo not drawn), the Percent Effect was -6.6%.

Regarding `c1cncc(C2COC3(CCN(CC4CC4)CC3)C2)c1` (stereo not drawn), the Percent Effect was -13.5%.

`Cc1nc(C2CCCN(C(=O)c3ccc(OCC4CC4)cc3)C2)no1` (stereo not drawn): the Percent Effect is 0.288%.

Turning to `Cc1ncsc1C(=O)NC1CCN(CCC(N)=O)CC1`, the Percent Effect was determined as 4.69%.

On to `CCn1cc(N)c(C(=O)NCc2cnn(C)c2)n1`, for which the Percent Effect is -5.92%.

Consider `O=C(NCCNc1ccc(C(F)(F)F)cn1)c1ccc(Br)cc1F`, for which the Percent Effect worked out at 6.29%.

`CCc1ccc(C(=O)N2CCCC(c3noc(CC)n3)C2)o1` (stereo not drawn): the Percent Effect is 3.88%.

For `CN(c1ccc(C(=O)NCCCN2CCOCC2)c(Cl)c1)S(C)(=O)=O`, the Percent Effect is -1.2%.

Consider `CCN1CCCC1CN(CCN(C)C)S(=O)(=O)c1ccc(C#N)cc1` (stereo not drawn), for which the Percent Effect was determined as 3.29%.

Take `CN(C)C(C)(C)CNC(=O)C(C)(C)c1ccccc1F`: the Percent Effect was 17.2%.

As for `Cc1cccc(CCC(=O)N2CCOCC2c2c(C)n[nH]c2C)c1` (stereo not drawn), the Percent Effect was determined as 9.04%.

`COc1ccc(NC(=O)c2ccc[nH]2)c(N2CCN(C(C)=O)CC2)n1`: the Percent Effect was -7.2%.

For `CS(=O)(=O)NCC1CCCN(C(=O)Nc2ccccc2Cl)C1` (stereo not drawn), the Percent Effect worked out at 29.4%.

Take `O=c1cc2c(nn1CN1CCOCC1)CCC2`: the Percent Effect worked out at 14.3%.

Regarding `CN(C)C(CNC(=O)c1cccc(-n2cnnn2)c1)c1ccccc1Cl` (stereo not drawn), the Percent Effect is 10.5%.

For the compound `COc1cccc2c1ccn2CCNC(=O)C(C)C`, the Percent Effect is 26.9%.

In the case of `CCc1ncncc1C(=O)N1CCCN(Cc2ccc(C)cc2)CC1`, the Percent Effect was determined as 6.25%.

`CC(NC1(CNC(=O)C(C)(C)C#N)CCOCC1)c1ccccc1` (stereo not drawn): the Percent Effect stood at 7%.

`COc1ccc(CN2C[C@@H]3OCCN(CC4CCCO4)[C@@H]3C2)cc1` (stereo partly drawn): the Percent Effect amounted to 3.23%.

As to `Cc1cc(C)c(CNC(=O)N2CCN(c3cnccn3)CC2)c(=O)[nH]1`, the Percent Effect is 11.3%.

Regarding `Cc1nc(CN(Cc2cccs2)C2CCS(=O)(=O)C2)oc1C` (stereo not drawn), the Percent Effect was -8.22%.

`CCOc1ccc(S(=O)(=O)NC(=O)CCC2CCCO2)cc1` (stereo not drawn): the Percent Effect was 1.86%.

In the case of `CC(C)NC(=O)N1CC[C@@H]2CN(Cc3ccccc3)S(=O)(=O)[C@@H]2CC1`, the Percent Effect came to 29.7%.

On to `CN(Cc1ccc(F)cc1)C(=O)CN1CCCC(Cn2cncn2)C1` (stereo not drawn), for which the Percent Effect was -5.05%.

In the case of `CNS(=O)(=O)c1ccc(C(=O)N2CCCC(n3cccn3)C2)cc1` (stereo not drawn), the Percent Effect was determined as 1.3%.

For the compound `Cc1ccc(F)c(-n2nnc(C(=O)O)c2-c2ccncc2)c1`, the Percent Effect is -8.42%.

Take `CN(C)c1ccc(C(=O)NCC2(O)CCOCC2)cc1`: the Percent Effect was -3.96%.

Regarding `CNS(=O)(=O)CCCN1CCCC1c1cc(C)on1` (stereo not drawn), the Percent Effect worked out at 13.8%.

For `CCN1CC2(CC1=O)CN(Cc1cccs1)CCN(C(=O)C(C)C)C2` (stereo not drawn), the Percent Effect is -3.43%.

The target of another experiment is T1, Tyrosyl-tRNA synthetase, putative (Trypanosoma cruzi (strain CL Brener)) (UniProt Q4DSP6).
T1 sequence (whole entry): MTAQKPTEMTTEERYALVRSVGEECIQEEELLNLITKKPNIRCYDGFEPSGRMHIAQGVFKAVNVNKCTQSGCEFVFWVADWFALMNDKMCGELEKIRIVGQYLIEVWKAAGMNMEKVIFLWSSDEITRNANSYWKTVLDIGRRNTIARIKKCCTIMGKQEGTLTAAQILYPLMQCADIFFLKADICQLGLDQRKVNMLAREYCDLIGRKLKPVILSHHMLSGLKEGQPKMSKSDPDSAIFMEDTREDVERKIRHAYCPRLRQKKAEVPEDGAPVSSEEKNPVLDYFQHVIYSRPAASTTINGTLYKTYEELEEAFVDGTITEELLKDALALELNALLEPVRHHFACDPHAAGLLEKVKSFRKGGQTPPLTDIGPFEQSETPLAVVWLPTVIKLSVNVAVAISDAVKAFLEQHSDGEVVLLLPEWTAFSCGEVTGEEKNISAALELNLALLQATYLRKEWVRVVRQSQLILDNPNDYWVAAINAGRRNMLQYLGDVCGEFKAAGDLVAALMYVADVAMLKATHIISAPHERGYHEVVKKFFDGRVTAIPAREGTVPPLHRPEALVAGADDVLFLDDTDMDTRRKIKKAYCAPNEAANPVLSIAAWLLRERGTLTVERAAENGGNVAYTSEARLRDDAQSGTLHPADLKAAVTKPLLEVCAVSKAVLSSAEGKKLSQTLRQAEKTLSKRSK
Description: Trypanosoma cruzi tyrosyl tRNA synthetase (TcYRS) _High Tyrosine SOP. The note with it: 30 µM. The format is functional. Also on record: scale not given: in the data most compounds retested in dose-response had high values.
Regarding `CC(=O)N1CCCC1c1nccc(C)n1` (stereo not drawn), the Percent Effect amounted to 3.19%.

On to `CN(Cc1nccn1CC(F)(F)F)C(=O)c1cccc(C#N)c1`, for which the Percent Effect was 3.19%.

In the case of `COc1ccc(-c2noc(CNC(C)Cn3cccn3)n2)c(OC)c1` (stereo not drawn), the Percent Effect stood at 5.42%.

`NCC(=O)N1CCCC(c2cncc(Nc3ncccn3)n2)C1` (stereo not drawn): the Percent Effect was found to be 5.38%.

For the compound `O=C(Cc1ccccc1)N1CCC2(CC(=O)N(c3ccsc3)C2)C1` (stereo not drawn), the Percent Effect was 14.8%.

Regarding `CCCSCC(=O)NS(=O)(=O)c1ccc2c(c1)OCCO2`, the Percent Effect amounted to 1.47%.

`O=C(NC1CC1)[C@H]1C[C@@H]2CCN(CCc3ccccc3)C[C@H]2O1`: the Percent Effect turned out to be 1.06%.

Take `OC1CCCN(Cc2c(-c3ccco3)[nH]c3ncccc23)C1` (stereo not drawn): the Percent Effect was 6.45%.

Consider `Cn1cccc1C1CCCN1C(=O)NCCCn1cccn1` (stereo not drawn), for which the Percent Effect was found to be 4.92%.

As to `O=C(NC1(c2nnn(CCO)n2)CCCC1)c1ccccc1`, the Percent Effect was 6.01%.

For the compound `O=C(Cc1ccccc1)N1CCC2(CC(=O)N(c3cccc(F)c3)C2)C1` (stereo not drawn), the Percent Effect turned out to be 3.23%.

For `c1cncc(C2COC3(CCN(CC4CC4)CC3)C2)c1` (stereo not drawn), the Percent Effect worked out at 8.91%.

Turning to `Cc1nc(C2CCCN(C(=O)c3ccc(OCC4CC4)cc3)C2)no1` (stereo not drawn), the Percent Effect worked out at 5.42%.

For `Cc1ncsc1C(=O)NC1CCN(CCC(N)=O)CC1`, the Percent Effect came to 4.85%.

For `CCn1cc(N)c(C(=O)NCc2cnn(C)c2)n1`, the Percent Effect was determined as 6.45%.

Take `O=C(NCCNc1ccc(C(F)(F)F)cn1)c1ccc(Br)cc1F`: the Percent Effect turned out to be 3.81%.

`CCc1ccc(C(=O)N2CCCC(c3noc(CC)n3)C2)o1` (stereo not drawn): the Percent Effect is 0.952%.

For `CN(c1ccc(C(=O)NCCCN2CCOCC2)c(Cl)c1)S(C)(=O)=O`, the Percent Effect was 5.38%.

For `CCN1CCCC1CN(CCN(C)C)S(=O)(=O)c1ccc(C#N)cc1` (stereo not drawn), the Percent Effect amounted to 4.3%.

Regarding `CN(C)C(C)(C)CNC(=O)C(C)(C)c1ccccc1F`, the Percent Effect is 4.21%.

Turning to `Cc1cccc(CCC(=O)N2CCOCC2c2c(C)n[nH]c2C)c1` (stereo not drawn), the Percent Effect was -3.23%.

On to `COc1ccc(NC(=O)c2ccc[nH]2)c(N2CCN(C(C)=O)CC2)n1`, for which the Percent Effect was found to be 6.93%.

Take `CS(=O)(=O)NCC1CCCN(C(=O)Nc2ccccc2Cl)C1` (stereo not drawn): the Percent Effect was found to be 7.45%.

As for `O=c1cc2c(nn1CN1CCOCC1)CCC2`, the Percent Effect is 6.35%.

In the case of `CN(C)C(CNC(=O)c1cccc(-n2cnnn2)c1)c1ccccc1Cl` (stereo not drawn), the Percent Effect was 3.23%.

In the case of `COc1cccc2c1ccn2CCNC(=O)C(C)C`, the Percent Effect came out at 7.41%.

In the case of `CCc1ncncc1C(=O)N1CCCN(Cc2ccc(C)cc2)CC1`, the Percent Effect is -2.46%.

In the case of `CC(NC1(CNC(=O)C(C)(C)C#N)CCOCC1)c1ccccc1` (stereo not drawn), the Percent Effect was -7.53%.

Turning to `COc1ccc(CN2C[C@@H]3OCCN(CC4CCCO4)[C@@H]3C2)cc1` (stereo partly drawn), the Percent Effect turned out to be 3.24%.

Take `Cc1cc(C)c(CNC(=O)N2CCN(c3cnccn3)CC2)c(=O)[nH]1`: the Percent Effect is 3.43%.

On to `Cc1nc(CN(Cc2cccs2)C2CCS(=O)(=O)C2)oc1C` (stereo not drawn), for which the Percent Effect was determined as 5.42%.

With `CCOc1ccc(S(=O)(=O)NC(=O)CCC2CCCO2)cc1` (stereo not drawn), the Percent Effect stood at 10.3%.

Regarding `CC(C)NC(=O)N1CC[C@@H]2CN(Cc3ccccc3)S(=O)(=O)[C@@H]2CC1`, the Percent Effect was -5.41%.

For the compound `CN(Cc1ccc(F)cc1)C(=O)CN1CCCC(Cn2cncn2)C1` (stereo not drawn), the Percent Effect was 7.39%.

Consider `CNS(=O)(=O)c1ccc(C(=O)N2CCCC(n3cccn3)C2)cc1` (stereo not drawn), for which the Percent Effect was determined as 3.43%.

In the case of `Cc1ccc(F)c(-n2nnc(C(=O)O)c2-c2ccncc2)c1`, the Percent Effect amounted to 3.19%.

`CN(C)c1ccc(C(=O)NCC2(O)CCOCC2)cc1`: the Percent Effect was found to be 5.82%.

For `CNS(=O)(=O)CCCN1CCCC1c1cc(C)on1` (stereo not drawn), the Percent Effect is 0.493%.

`CCN1CC2(CC1=O)CN(Cc1cccs1)CCN(C(=O)C(C)C)C2` (stereo not drawn): the Percent Effect was found to be 4.95%.
